Holding throughout (assay type): functional
In assay [1] the test system is Plasmodium falciparum. In words: GSK_TCMDC: Inhibition of Plasmodium falciparum 3D7 in whole red blood cells, using parasite LDH activity as an index of growth. Test compounds present at 2uM.
In assay [2] the test system is Plasmodium falciparum. Nature of the assay: GSK_TCMDC: Inhibition of Plasmodium falciparum Dd2 in whole red blood cells, using parasite LDH activity as an index of growth. Test compounds present at 2uM.
Another assay has as its system HepG2. Nature of the assay: GSK_TCMDC: Percent inhibition of human HepG2 cell line. Test compounds present at 10uM.

These results are taken from ChEMBL document CHEMBL1157539, “Thousands of chemical starting points for antimalarial lead identification” (Nature, 2010).

For the molecule `CN1CCN(c2ccnc3ccc(NC(=O)Nc4ccc(-c5ccncc5)c5ccccc45)cc23)CC1`, the values for the Inhibition in the assay with Plasmodium falciparum [1], in the assay with Plasmodium falciparum [2] and in the assay with HepG2 were 100%, 84% and 76%, respectively.
Regarding `Fc1ccccc1CNc1ncc(-c2ccsc2)c(-c2nccs2)n1`, the figures for the Inhibition in the assay on Plasmodium falciparum [1], in the assay on Plasmodium falciparum [2] and in the assay with HepG2 were 86%, 71% and 11%, respectively.
For the molecule `O=C(Nc1ccc(Cn2ncc(N3CCCNCC3)c(Cl)c2=O)cc1)Nc1cccc(C(F)(F)F)c1.O=C(O)C(F)(F)F`, the Inhibition worked out at 100% in the assay with Plasmodium falciparum [1], 30% in the assay with Plasmodium falciparum [2] and 20% in the assay with HepG2.
Turning to `Cc1cc(=NN=Cc2ccccn2)c2cc(C(F)(F)F)ccc2[nH]1`, the Inhibition in the assay with Plasmodium falciparum [1] is on record as 100%; in the assay with Plasmodium falciparum [2] it was 100%; with HepG2, 0%.
As for `COc1ccc(C(C(=O)NC2CCN(C[C@H](O)c3ccnc4ccc(OC)cc34)CC2)N2CCc3ccccc3C2)cc1` (stereo not given in full), the Inhibition in the assay on Plasmodium falciparum [1] is 96%; with Plasmodium falciparum [2] it was 30%; in the assay with HepG2, 19%.
With `O=C(Nc1ccc(Cl)c(-c2nc3ccccc3[nH]2)c1)c1ccc(-c2ccc(Cl)cc2)o1`, the Inhibition in the assay on Plasmodium falciparum [1] is 89%; in the assay on Plasmodium falciparum [2], 22%; in the assay on HepG2, 16%.
As for `Nc1nc(N)c2cc(C#Cc3ccc(-c4ccccc4)cc3)ccc2n1`, the Inhibition in the assay with Plasmodium falciparum [1] stood at 94%; in the assay on Plasmodium falciparum [2], 3%; in the assay with HepG2 it was 20%.
In the case of `COc1cccc(OC(C)(C)c2nc(N[C@@H](C)c3ccccc3)c3cn[nH]c3n2)c1`, the Inhibition in the assay on Plasmodium falciparum [1] is recorded as 89%; in the assay on Plasmodium falciparum [2], 69%; in the assay on HepG2 it was 44%.
As to `O=C(N[C@H]1CCN(CCc2ccc(O[C@H]3CCNC3)c(Br)c2)C1)c1ccc(Cl)c(Cl)c1.O=C(O)C(F)(F)F`, the Inhibition with Plasmodium falciparum [1] was 100%; in the assay on Plasmodium falciparum [2] it was 0%; with HepG2 it was 28%.
Consider `CCN(CC)CCOc1ccc(C(O)(C#CC(O)(c2ccc(OCCN(CC)CC)cc2)c2ccc([N+](=O)[O-])cc2)c2ccc([N+](=O)[O-])cc2)cc1` (stereo not given), for which the Inhibition turned out to be 98% with Plasmodium falciparum [1], 97% in the assay with Plasmodium falciparum [2] and 55% with HepG2.

Broadly, the Inhibition is the change of the read-out against control, counted positive when it falls. A low value points to a weak effect.
